Experimental findings from ChEMBL document CHEMBL4513216, “Probing the Open Global Health Chemical Diversity Library for Multistage-Active Starting Points for Next-Generation Antimalarials” (ACS Infect Dis, 2020) are described below.

Screen size: about 69,000 compounds; about 8,600 (12%) showed an effect of 50% or more. The list comes from a sample in which strong results are over-represented; it also holds similar structures and randomly drawn compounds.

The subject of this test is Plasmodium berghei. Nature of the test: Screen against P. berghei liver stage (PbLuc), transformed with Luciferase, at 10uM. Format: functional, HepG2. Conditions: tested at 10 uM.
For the molecule `CCc1cc(N2CCC(NCCc3nc(C)c(C)s3)CC2)nc(C)n1`, the INHIBITION is reported as 30.3%. Regarding `COCC(=O)N1C[C@H]2CNC[C@@]2(C(=O)NCc2c(C)noc2C)C1`, the INHIBITION is listed as -31.9%.

Take `Cc1cc(C)n(CCCNc2ncnc3c2NC(=O)CN3)n1`: the INHIBITION stood at 57.3%. As for `CN1C(=O)C2(CCCN(C(=O)c3cccnc3O)C2)c2ccccc21` (configuration not stated), the INHIBITION was determined as 7.25%. As for `Cn1cnc2c1CCN(Cc1nc(COc3ccc(F)cc3)no1)C2`, the INHIBITION came to 53.8%. Regarding `COc1ccc(N2CCC(N(C)C(C)C(=O)N(C)C)CC2)cc1` (configuration not stated), the INHIBITION is recorded as 45.3%. In the case of `CCC1CN(CC(=O)Nc2cc(C)nn2C)CCO1` (configuration not stated), the INHIBITION stood at 23.4%. With `Cc1ccc2nc(-c3cnc(N)nc3)c(C)c(C(=O)N(C)C)c2c1`, the INHIBITION worked out at 50.5%.

`Cc1csc(CCCNC(C)CC(=O)Nc2ccc(F)cc2)n1` (configuration not stated): the INHIBITION is listed as 40%. `CNC(=O)CN1CCC2(CC1)C[C@@H](O)[C@H](c1ccccc1)NC2=O`: the INHIBITION worked out at 44.8%. The value for `Cc1ccc(N2CCCC(NCc3nnc4n3CCCC4)C2=O)cc1` (configuration not stated) was -76.95%; that for `CCOc1cccc(CCNC(=O)Cc2ccn[nH]2)n1` was 61.8%; that for `O=C(CCN1CCCC(CO)(CC2CC2)C1)NCc1cccc(Cl)c1` (configuration not stated) was 4.66%. With `O=C1N(CC2CC2)CCC12CCN(Cc1ccoc1)CC2`, the INHIBITION is 11.2%. Regarding `Cc1nc(CC(=O)N2CCC(c3nn(C)c4ncccc34)CC2)cs1`, the INHIBITION is 26.8%. On to `CC(C)(C)c1csc(CN2CCN(S(=O)(=O)c3cccnc3)CC2)n1`, for which the INHIBITION is listed as 29%. Under `Fc1ccc(CN2CCCN(Cc3cscn3)CC2)cc1` stands -12.5%; under `Cc1noc(C(C)N2CCN(CCC(=O)N3CCCCC3)CC2)n1` (configuration not stated), 17.4%; under `COc1ccc2c(c1)OCC(C(=O)NCc1nc3c(s1)CCCC3)C2` (configuration not stated), -23.3%. As for `Cn1ccnc1CN1CCN(Cc2cc(C#N)ccc2F)CC1`, the INHIBITION is given as 35.3%. For `C=Cc1ccc(C(=O)N2CCCC(Nc3ccc(F)c(F)c3)C2)cc1` (configuration not stated), the INHIBITION is reported as 37.1%. As to `CCOCc1ccccc1NC(=O)NC1CCN(C2CCCC2)C1` (configuration not stated), the INHIBITION was determined as 58.6%. Under `c1cncc(COC[C@H]2CC[C@H]3[C@H](CCN3Cc3nccs3)O2)c1` stands 39.2%; under `Cc1nccn1CC1CCCN1CCCc1nc(-c2cccs2)no1` (configuration not stated), 68.4%. For `CC1CCN(C(=O)NCC(=O)N(C)CC(F)(F)F)C1` (configuration not stated), the INHIBITION turned out to be 18.6%. For the molecule `Cc1ccc2oc([C@H]3CCN(Cc4ccccc4)C3)nc2c1`, the INHIBITION is reported as 22.3%.

As to `CSCCNC(=O)c1coc(COc2ccc(F)cc2)n1`, the INHIBITION stood at 49.5%. As to `CSC(C)(C)CNC(=O)NCc1cccc(-n2cncn2)c1`, the INHIBITION is on record as -17.9%. `COc1ccc(CN2C[C@@H]3COC[C@]3(COc3cccnc3)C2)cc1`: the INHIBITION was determined as 24%.

For `Cn1cnc(S(=O)(=O)N2C[C@H]3CC[C@@H](C2)N(Cc2ccccn2)C3)c1`, the INHIBITION stood at 20.9%. For the molecule `Cc1ccc(-c2nc(CCNC(=O)NC3CCC(O)CC3)co2)cc1` (configuration not stated), the INHIBITION was 68.8%. As to `CNc1snc(C)c1C(=O)N1CCCC(n2nc(C)cc2C)C1` (configuration not stated), the INHIBITION was found to be 32.8%. With `O=C(NC1CC1)C1CCN(c2snc3ccccc23)CC1`, the INHIBITION is given as 37.9%.

Turning to `O=C(NC1CCN(C2CC2)CC1)N1CCN(c2cnccn2)CC1`, the INHIBITION is listed as 37.9%. Take `CO[C@@H]1CN(c2ccccc2)S(=O)(=O)[C@@]12CCN(CC1CC1)C2`: the INHIBITION came to 22.2%. `O=C(O)Cc1cn2cc(C(F)(F)F)ccc2n1`: the INHIBITION came to 7.38%. `COc1cccc(-c2cccc(CN3C[C@H]4CC[C@@H](C3)N(C)C4=O)c2)c1`: the INHIBITION amounted to 61%. Regarding `CC(C)n1nc2c(cc1=O)CN(c1nc3ccccc3s1)CC2`, the INHIBITION is reported as 35%. Consider `Cc1ccc(Br)c(S(=O)(=O)NCc2ccnn2C)c1`, for which the INHIBITION was -24.4%. Consider `Cc1nc(C(=O)N2CCCC(c3nc(C(C)C)cs3)C2)c[nH]1` (configuration not stated), for which the INHIBITION is recorded as 8.12%. On to `Cc1ccc(S(=O)(=O)NC(=O)c2cccc3c2OCCO3)c(C)c1`, for which the INHIBITION amounted to 23.7%. Take `O=C(c1cnccn1)N1C[C@@H](c2ccccc2)[C@@]2(CCNC2=O)C1`: the INHIBITION amounted to 74.8%.

Turning to `O=C(C1CCOCC1)N1CCc2ncnc(-c3ccccc3)c2CC1`, the INHIBITION came out at -28.8%. `Cc1ccc(Cl)cc1N1CCC(CNC(=O)CCn2ccnc2)C1` (configuration not stated): the INHIBITION worked out at 31.8%. As for `Cc1noc(C)c1C(=O)N1C[C@H]2CCC[C@@]2(COc2ccccn2)C1`, the INHIBITION is on record as 34.7%. For `O=C(c1c[nH]cn1)N1CCC(F)(F)C2(CCN(c3ccccn3)C2)C1` (configuration not stated), the INHIBITION worked out at 34.6%. The value for `Cc1csc2cc(C(=O)NC3CCCC3)cnc12` was -76.5%.

Consider `Cc1nc(C2CCCN2Cc2nccn2CC(F)(F)F)no1` (configuration not stated), for which the INHIBITION came out at 21.6%. As to `Cc1ccc(C(=O)NCCNCC2CNc3ccnn3C2)cc1F` (configuration not stated), the INHIBITION is on record as 59.3%. On to `COC(=O)c1cc(CN2CCN(c3nc(C)cnc3C)CC2)ccc1O`, for which the INHIBITION worked out at 51.2%.

In the case of `CN(C)S(=O)(=O)N1CCN(c2cc(-n3cccc3)ncn2)CC1`, the INHIBITION is 14.4%.

Turning to `C=C(C)CN1CCC(NC(=O)NCCc2ccc(N(C)C)cc2)CC1`, the INHIBITION worked out at 55.4%.
